Measurements taken from PubChem BioAssay.
Activity calls are given as the source filed them. Unless noted, the rule behind the calls is not given here.

Columns and labels:
[1] = test system: Wnt5a (protein binding on small-molecule microarray); test: Wnt5a binders on small-molecule microarray, primary screen, biophysical, 635/667 nm fluorescence (AID 1142); details: 635 nm fluorescence, higher = more signal;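 note: fluorescence read at 667 nm with signal to noise per printed feature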
[2] = cell viability in Huh7 cells, primary screen, cytotoxicity control for HCV replication inhibitor project, CellTiter-Glo luminescence, basal, 48 h (AID 1143); details: Huh7 HCV replicon, higher = more signal, called active from +8 up or from −8 down;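 note: Huh7 hepatoma cells carrying a hepatitis C replication reporter with no stimulus; test concentration not given here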
[3] = P. aeruginosa biofilm formation inhibitors, primary screen, PAO1 strain, BacTiter-Glo luminescence, LB-PBS (AID 1144); details: 12 h, higher = more signal
[4] = CREB reporter modulators without forskolin, primary screen, cell-based, PC12, CRE-LacZ reporter, unstimulated (AID 1145); details: no forskolin, luminescence, 4.5 h, higher = more signal, called active from +8 up or from −8 down
[5] = CREB reporter modulators under forskolin, primary screen, cell-based, PC12, CRE-LacZ reporter, forskolin-stimulated (AID 1146); details: luminescence, 4.5 h, higher = more signal, called active from +8 up or from −8 down;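 note: PC12 cells with 6xCRE LacZ reporter stimulated by forskolin 10 µM; beta-galactosidase reporter signal reflecting CREB driven transcription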
[6] = biological target: Streptavidin (Streptomyces avidinii) (UniProt P22629); test: streptavidin binders on small-molecule microarray, primary screen, artefact control for SMM compound annotation, biophysical, 635/667 nm fluorescence (AID 1147); details: streptavidin binding, higher = more signal;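 note: signal reflects streptavidin binding to arrayed compounds as a control protein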
[7] = small-molecule binders of probe aInhba, primary screen, biochemical, small-molecule microarray, 635/667 nm fluorescence (AID 1148); details: higher = more signal;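 note: score merges 667nm spot fluorescence with signal-to-noise for antibody binding to printed compounds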
[8] = biological target: Torsin-1A (Homo sapiens) (UniProt O14656); test: torsin A binders from cell lysate, primary screen, small-molecule microarray, wild-type, 635/667 nm (AID 1149); details: COS7 hTOR1A-WT lysate, 635 nm fluorescence, higher = more signal
[9] = biological target: Torsin-1A (Homo sapiens) (UniProt O14656); test: small-molecule binders of mutant TOR1A in lysate, primary screen, cell lysate, small-molecule microarray, COS7 lysate, 635/667 nm fluorescence (AID 1150); details: COS7 hTOR1A mutant lysate, 635 nm fluorescence, higher = more signal;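 note: score pools 667 nm emission and signal to noise measuring lysate protein binding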
[10] = test system: Sonic hedgehog protein (Shh); test: small-molecule binders of Shh protein, primary screen, biochemical, small-molecule microarray, 635/667 nm fluorescence (AID 1151); details: small-molecule microarray binding, 635 nm fluorescence; higher = more signal;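 note: Shh protein binding to compounds spotted on small-molecule microarray slides; score combines spot fluorescence intensity with signal-to-noise across triplicate slides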
[11] = E. coli DRC41 culture turbidity changes, primary screen, E. coli filamentation inducer project, strain DRC41, OD650, 48 h (AID 1152);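 note: E. coli MC1000 strain DRC41 lacking acrAB efflux pump and sulA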; details: E. coli DRC41 (acrAB sulA), higher = more signal, called active from +8 up or from −8 down
[12] = small-molecule binders of probe aLefty1, primary screen, biochemical, small-molecule microarray, 635/667 nm fluorescence (AID 1153); details: higher = more signal;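 note: score merges spot fluorescence with signal-to-noise ratio from the scanned slide images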
[13] = PSAC antagonists in infected red cells, primary screen, cell-based, P. falciparum Indochina, OD700, 1 h (AID 1154); details: P. falciparum Indochina infected RBC osmotic lysis, higher = more signal, called active from +8 up or from −8 down
[14] = PSAC antagonists in infected red cells, primary screen, cell-based, P. falciparum Indochina, OD700, 2 h (AID 1155);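 note: lysis reports solute entry through the parasite surface anion channel PSAC; channel blockers reduce lysis of infected cells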; details: P. falciparum Indochina infected erythrocytes, osmotic lysis OD700; higher = more signal, called active from +8 up or from −8 down
[15] = osmotic lysis modulators in infected erythrocytes, primary screen, PSAC antagonist project, cell-based, P. falciparum Indochina, OD700, 3 h (AID 1156); details: higher = more signal, called active from +8 up or from −8 down
[16] = PSAC antagonists in infected red cells, primary screen, cell-based, P. falciparum Indochina, OD700, 18 h (AID 1157); details: P. falciparum Indochina infected erythrocytes, osmotic lysis OD700, 18 h; higher = more signal, called active from +8 up or from −8 down
[17] = modulators of S6 phosphorylation in cells, primary screen, cell-based, A549, cytoblot, luminescence, serum-stimulated (AID 1158); details: A549 phospho-S6 cytoblot, 5 h, higher = more signal;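 note: serum-stimulated A549 lung adenocarcinoma cells; signal is phosphorylated S6 detected by cytoblot immunostaining with HRP secondary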
[18] = biological target: NADPH oxidase 2 (Homo sapiens) (UniProt P04839); test: NOX2-dependent H2O2 signal modulators, primary screen, NOX inhibitor project, cell-based, HEK293-NOX2, PMA-stimulated, Amplex Red fluorescence (AID 1159); details: 45 min, higher = more signal, called active from +8 up or from −8 down; note: test concentration not given here
[19] = biological target: NADPH oxidase 4 (Homo sapiens) (UniProt Q9NPH5); test: NOX4-dependent H2O2 signal modulators, primary screen, NOX inhibitor project, cell-based, HEK293-NOX4, tetracycline-induced, Amplex Red fluorescence (AID 1160); details: 45 min, higher = more signal, called active from +8 up or from −8 down
[20] = biological target: NADPH oxidase 5 (Homo sapiens) (UniProt Q96PH1); test: NOX5-dependent H2O2 signal modulators, primary screen, NOX inhibitor project, cell-based, HEK293-NOX5, Amplex Red fluorescence (AID 1161); details: HEK293-NOX5, ionomycin, 45 min, higher = more signal
Chain of NADPH oxidase 5 (Homo sapiens) (Q96PH1 whole entry, looked up): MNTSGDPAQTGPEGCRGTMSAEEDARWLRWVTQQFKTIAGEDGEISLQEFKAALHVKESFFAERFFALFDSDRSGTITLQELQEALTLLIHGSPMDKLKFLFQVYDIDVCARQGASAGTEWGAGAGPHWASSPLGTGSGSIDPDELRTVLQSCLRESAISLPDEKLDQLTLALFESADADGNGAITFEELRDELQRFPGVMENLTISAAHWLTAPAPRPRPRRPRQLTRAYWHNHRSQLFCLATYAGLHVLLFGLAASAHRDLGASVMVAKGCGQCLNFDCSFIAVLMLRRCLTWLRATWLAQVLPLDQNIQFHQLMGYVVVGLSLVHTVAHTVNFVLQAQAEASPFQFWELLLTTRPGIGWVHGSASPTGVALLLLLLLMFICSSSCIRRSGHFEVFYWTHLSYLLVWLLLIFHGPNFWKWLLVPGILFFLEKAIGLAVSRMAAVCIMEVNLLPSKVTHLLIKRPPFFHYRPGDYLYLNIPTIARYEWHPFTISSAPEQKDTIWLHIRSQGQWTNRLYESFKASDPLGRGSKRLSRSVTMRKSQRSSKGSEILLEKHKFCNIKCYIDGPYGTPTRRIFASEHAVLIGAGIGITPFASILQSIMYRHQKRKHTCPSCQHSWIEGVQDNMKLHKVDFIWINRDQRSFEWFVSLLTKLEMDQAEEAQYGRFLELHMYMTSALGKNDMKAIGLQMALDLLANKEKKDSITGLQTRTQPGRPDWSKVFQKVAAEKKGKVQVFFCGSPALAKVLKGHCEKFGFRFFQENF

Chain of Streptavidin (Streptomyces avidinii) (P22629 whole entry, looked up): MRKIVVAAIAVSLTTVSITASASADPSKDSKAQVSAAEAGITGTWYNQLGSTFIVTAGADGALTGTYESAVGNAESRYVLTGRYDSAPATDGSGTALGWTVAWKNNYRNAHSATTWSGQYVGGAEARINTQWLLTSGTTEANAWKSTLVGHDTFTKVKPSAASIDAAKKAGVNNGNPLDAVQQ
Chain of NADPH oxidase 2 (Homo sapiens) (P04839 whole entry, looked up): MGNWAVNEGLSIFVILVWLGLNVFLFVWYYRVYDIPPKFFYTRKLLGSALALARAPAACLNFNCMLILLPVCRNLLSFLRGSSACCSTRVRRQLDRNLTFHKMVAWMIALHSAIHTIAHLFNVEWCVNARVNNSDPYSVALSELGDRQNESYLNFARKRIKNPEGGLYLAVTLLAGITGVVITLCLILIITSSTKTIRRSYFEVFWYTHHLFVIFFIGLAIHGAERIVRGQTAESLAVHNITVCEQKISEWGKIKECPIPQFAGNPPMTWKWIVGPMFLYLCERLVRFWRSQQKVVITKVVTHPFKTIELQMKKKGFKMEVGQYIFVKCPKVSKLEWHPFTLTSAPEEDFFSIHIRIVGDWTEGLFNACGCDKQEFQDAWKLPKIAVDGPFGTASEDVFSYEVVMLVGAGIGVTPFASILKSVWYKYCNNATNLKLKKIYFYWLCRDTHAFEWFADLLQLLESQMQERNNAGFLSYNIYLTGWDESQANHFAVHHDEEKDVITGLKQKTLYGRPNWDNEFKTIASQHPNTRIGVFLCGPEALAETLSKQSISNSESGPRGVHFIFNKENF
Chain of NADPH oxidase 4 (Homo sapiens) (Q9NPH5 whole entry, looked up): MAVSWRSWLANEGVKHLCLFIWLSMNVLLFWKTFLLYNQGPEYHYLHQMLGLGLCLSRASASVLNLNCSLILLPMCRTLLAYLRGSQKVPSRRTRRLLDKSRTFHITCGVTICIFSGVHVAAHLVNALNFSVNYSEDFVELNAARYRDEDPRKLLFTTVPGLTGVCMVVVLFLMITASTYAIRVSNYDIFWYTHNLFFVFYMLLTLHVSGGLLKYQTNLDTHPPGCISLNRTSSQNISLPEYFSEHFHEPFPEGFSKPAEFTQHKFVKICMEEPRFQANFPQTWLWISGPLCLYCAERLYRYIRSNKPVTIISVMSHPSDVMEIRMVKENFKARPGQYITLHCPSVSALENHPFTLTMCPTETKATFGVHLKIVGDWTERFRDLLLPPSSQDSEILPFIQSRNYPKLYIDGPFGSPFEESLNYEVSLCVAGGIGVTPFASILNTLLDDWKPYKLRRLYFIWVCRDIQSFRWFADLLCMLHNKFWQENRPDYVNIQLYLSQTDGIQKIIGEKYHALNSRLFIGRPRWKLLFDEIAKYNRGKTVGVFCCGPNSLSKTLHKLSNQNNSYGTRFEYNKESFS
Chain of Torsin-1A (Homo sapiens) (O14656 whole entry, looked up): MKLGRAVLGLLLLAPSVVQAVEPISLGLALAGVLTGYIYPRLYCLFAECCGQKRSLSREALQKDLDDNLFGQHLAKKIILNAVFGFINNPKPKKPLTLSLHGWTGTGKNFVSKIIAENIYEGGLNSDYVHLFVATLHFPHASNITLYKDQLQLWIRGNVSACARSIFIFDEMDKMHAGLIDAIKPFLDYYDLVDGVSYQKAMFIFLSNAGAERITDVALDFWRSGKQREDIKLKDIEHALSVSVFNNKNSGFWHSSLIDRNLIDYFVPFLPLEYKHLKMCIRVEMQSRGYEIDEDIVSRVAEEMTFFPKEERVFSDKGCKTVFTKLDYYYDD

SMILES	composite z-score [1]	z-score [2]	z-score [3]	z-score [4]	z-score [5]	composite z-score [6]	composite z-score [7]	composite z-score [8]	composite z-score [9]	composite z-score [10]	z-score [11]	composite z-score [12]	z-score [13]	z-score [14]	z-score [15]	z-score [16]	z-score [17]	z-score [18]	z-score [19]	z-score [20]
O=C1[C@H]2[C@H]3[C@H](O)[C@H](O)CC(=NO[C@@H]4O[C@H](CO)[C@@H](O)[C@H](O)[C@H]4O)[C@H]3CC[C@H]2C(=O)N1c1ccc(F)cc1F	0.0816	-1.9 (inactive)	1.42 (inactive)	-0.837 (inactive)	-0.0522 (inactive)	-0.695	-0.0774	0.835	0.189	-0.704	-0.205 (inactive)	0.0865	2.95 (inactive)	0.454 (inactive)	0.887 (inactive)	0.159 (inactive)	-0.56	-0.307 (inactive)	0.73 (inactive)	0.667
CC(C)=CCCC(C)=CCON=C1C[C@@H](O)[C@@H](O)[C@@H]2[C@@H]3C(=O)N(Cc4ccc5c(c4)OCO5)C(=O)[C@@H]3CC[C@H]12	0.352	-1.61 (inactive)	0.802 (inactive)	-0.295 (inactive)	0.489 (inactive)	0.133	-0.0332	0.46	0.724	0.728	-0.171 (inactive)	-0.202	11.1 (active)	1.73 (inactive)	1.64 (inactive)	0.844 (inactive)	-0.429	-0.344 (inactive)	-2.35 (inactive)	-4.13
CCOC(=O)CCN1C(=O)[C@H]2[C@H]3[C@H](O)[C@H](O)CC(=NOCC=C(C)CCC=C(C)C)[C@@H]3CC[C@H]2C1=O	0.377	0.16 (inactive)	0.0232 (inactive)	0.875 (inactive)	0.427 (inactive)	0.111	0.0756	0.957	0.588	1.02	-0.879 (inactive)	-0.193	0.0845 (inactive)	0.278 (inactive)	-0.931 (inactive)	-0.014 (inactive)	0.233	-0.737 (inactive)	0.511 (inactive)	-0.0503
COC(OC)[C@@H](C)[C@H](OC)[C@@H](C)[C@H](OC)c1ccccc1	0.3	-0.609 (inactive)	-1.32 (inactive)	1.46 (inactive)	0.0401 (inactive)	-0.211	-0.321	0.237	-0.252	0.155	0.215 (inactive)	-0.235	-0.271 (inactive)	-0.947 (inactive)	-0.75 (inactive)	-1.06 (inactive)	1.67	0.491 (inactive)	0.153 (inactive)	0.577
CCN1C(=O)[C@H]2[C@H]3[C@H](O)[C@H](O)CC(=NO[C@H](C)c4cn([C@@H]5COC[C@H]5O)nn4)[C@@H]3CC[C@H]2C1=O	0.0122	0.654 (inactive)	-0.332 (inactive)	0.0013 (inactive)	0.446 (inactive)	0.079	-0.0468	0.174	0.0806	0.0707	-0.712 (inactive)	-0.322	2.21 (inactive)	0.76 (inactive)	0.436 (inactive)	0.564 (inactive)	-0.582	0.477 (inactive)	0.226 (inactive)	0.919
COC(=O)[C@H](CCSC)NC(=O)CC=C[C@@H](C)CO	0.848	-0.62 (inactive)	-0.449 (inactive)	0.75 (inactive)	0.118 (inactive)	-1.27	-0.128	3.29	3.16	2.18	0.193 (inactive)	-0.101	0.291 (inactive)	0.317 (inactive)	-0.0396 (inactive)	-0.167 (inactive)	0.81	1.58 (inactive)	-1.2 (inactive)	0.613
CCOC(=O)CCN1C(=O)[C@H]2[C@H]3[C@H](O)[C@H](O)CC(=NOCC(C)C)[C@@H]3CC[C@H]2C1=O	0.0707	-1.76 (inactive)	-0.123 (inactive)	0.424 (inactive)	-0.209 (inactive)	-0.483	-0.0986	2.79	2.77	1.1	-0.214 (inactive)	-0.0051	6.67 (inactive)	0.232 (inactive)	-0.0758 (inactive)	0.134 (inactive)	-0.651	0.913 (inactive)	0.783 (inactive)	0.295
COC(=O)C1=C(C)N(Cc2ccccc2)C2=C3C(=O)OCC[C@@H]3[C@@](O)(C(=O)OC)C(=O)N2[C@@H]1c1ccccc1	0.226	-0.0119 (inactive)	-0.356 (inactive)	4.9 (inactive)	-1.1 (inactive)	0.299	-0.0221	-0.154	0.319	0.404	0.884 (inactive)	-0.286	0.121 (inactive)	0.132 (inactive)	0.0954 (inactive)	0.126 (inactive)	0.0012	0.0769 (inactive)	-0.0428 (inactive)	0.251
COC(=O)[C@H](C)NC(=O)CCC1CC(OC(=O)NCCc2ccc(F)cc2)CC2(CCCC(COC(=O)NCc3ccccc3)O2)O1 (stereo not given in full)	0.101	-0.455 (inactive)	-0.035 (inactive)	0.199 (inactive)	0.833 (inactive)	0.848	-0.0209	0.257	0.477	1.25	-1.03 (inactive)	0.0367	-0.622 (inactive)	-0.694 (inactive)	-0.384 (inactive)	-0.268 (inactive)	0.788	0.0624 (inactive)	-0.0206 (inactive)	0.519
